# Reference: PubChem BioAssay (NCI)
# About 83,000 compounds went through this panel and 20% of them were active in at least one assay; those are over-represented in the sample as a whole.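 Each cell line was grown in a 96-well plate and treated with one concentration of compound for 48 hours. Values below 10 were considered active.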 Unmarked numbers belong to inactive results. Activity calls are given as the source filed them.
# Test system: CCRF-CEM leukemia
# Experiment: NCI-60 one-dose screen, 48 h (100 = growth as untreated, 0 = no growth, -100 = all killed)
# Details: 10 µM unless noted
row,Compound,growth
1,O=c1oc2ccc(Br)cc2c(=O)n1-c1ccc(F)cc1F,14.1%
2,O=c1c2cc(F)cc(Cl)c2sc2c(Cl)nc3ccccc3c12,86.9%
3,O=C(CCN1C(=O)c2ccccc2C1=O)Nc1ccc(Cl)cc1,43.3%
4,O=c1oc2ccc(Cl)cc2c(=O)n1-c1ccc(Cl)cc1F,5.21% (active)
5,O=C(Nc1ccc(F)cc1F)c1cc(Cl)ccc1O,15.4%
6,O=c1oc2ccc(I)cc2c(=O)n1-c1ccc(Cl)cc1F,7.77% (active)
7,CC1=C(C(=O)OCC2CCN(C(=O)OC(C)(C)C)CC2)[C@@H](c2cccc(C#N)c2)C2=C(CC(C)(C)CC2=O)N1,36.8%
8,COc1cccc(/C=C/C(=O)c2c(C)nc3ccccc3c2/C=C/c2ccccc2)c1OC,13%
9,O=c1oc2ccc(F)cc2c(=O)n1-c1ccc(F)cc1F,35.9%
10,O=C1c2cc(I)ccc2Oc2cc([N+](=O)[O-])ccc2N1c1ccc(Cl)cc1F,76.8%
11,O=c1oc2ccc(-c3ccc(F)cc3F)cc2c(=O)n1-c1ccc(Cl)c(C(F)(F)F)c1,13.2%
12,COc1ccc(/C=C/C(=O)c2c(C)nc3ccccc3c2/C=C/c2ccccc2)cc1O,32.2%
13,O=c1oc2ccc(-c3ccc(F)cc3F)cc2c(=O)n1-c1cccc(C(F)(F)F)c1,10.4%
14,COc1ccc(OC)c(/C=C/C(=O)c2c(C)nc3ccccc3c2/C=C/c2ccccc2)c1,9.58% (active)
15,O=C(CCc1nnc2sc(COc3ccccc3)nn12)c1nc2ncccc2[nH]1,118%
16,O=C(COc1cc(O)c2c(=O)cc(-c3ccccc3)oc2c1)Nc1ccccc1,94.4%
17,O=C(CCc1nnc2sc(-c3ccc(Cl)cc3Cl)nn12)c1nc2ncccc2[nH]1,6.98% (active)
18,O=C1c2cc(Cl)ccc2Oc2cc([N+](=O)[O-])ccc2N1c1ccc(F)cc1F,85.3%
19,O=C(CCc1nnc2sc(Cc3ccccc3Cl)nn12)c1nc2ncccc2[nH]1,103%

row,Compound,growth
1,Nc1ccc(-c2nn3c(CCC(=O)c4nc5ncccc5[nH]4)nnc3s2)c(O)c1,94.1%
2,O=C(c1ccccc1)N(CCc1ccc(Cl)cc1)C(=S)N(C(=O)c1ccccc1)c1ccccc1,8.54% (active)
3,C#CCn1cc(C=C2C(=O)N(C)C(=O)N(C)C2=O)c2cc(Cl)ccc21,105%
4,O=C(Nc1ccc(I)cc1F)c1cc(Br)ccc1O,7.25% (active)
5,Cc1nc2ccccc2c(/C=C/c2ccccc2)c1C(=O)/C=C/c1ccc(Cl)cc1,3.51% (active)
6,O=C(Nc1ccc(F)cc1F)c1cc(Br)ccc1O,10.6%
7,O=C1NC(=S)NC(=O)C1=Cc1cn(Cc2cn(Cc3cccc4ccccc34)nn2)c2ccccc12,98.7%
8,COc1c(B(O)O)cccc1-c1nc2ccc3n[nH]c(F)c3c2c2c1CCCC2,38.8%
9,COc1c(B(O)O)cccc1-c1nc2ccc3[nH]ncc3c2c2c1C1CCC2C1 (stereo unspecified),20.5%
10,O=C(c1ccccc1)N(C(=S)NCCc1ccc(Cl)cc1)c1ccc(Cl)cc1,80.7%
11,O=C(Nc1ccc(I)cc1F)c1cc(F)ccc1O,6.38% (active)
12,CC1=C(C(=O)OCC2CCN(C(=O)OC(C)(C)C)CC2)[C@H](c2cccc(Br)c2)C2=C(CC(C)(C)CC2=O)N1,17.9%
13,O=c1oc2ccc(F)cc2c(=O)n1-c1ccc(Br)cc1F,11.1%
14,O=c1oc2ccc(I)cc2c(=O)n1-c1ccc(I)cc1F,6.91% (active)
15,O=c1oc2ccc(I)cc2c(=O)n1-c1ccc(F)cc1F,17.2%
16,Cn1cc([C@@H]2Nc3ccc4[nH]ncc4c3[C@H]3[C@H]4CCC(C4)[C@H]32)c(C(F)(F)F)n1,27.6%
17,O=C(Nc1ccc(Cl)cc1F)c1cc(Br)ccc1O,15.1%
18,O=c1oc2ccc(Cl)cc2c(=O)n1-c1ccc(I)cc1F,7.15% (active)
19,O=C(Nc1ccc(I)cc1F)c1cc(Cl)ccc1O,7.89% (active)

# Test system: MOLT-4 leukemia
# Experiment: as above
# Details: 10 µM unless noted
row,Compound,growth
1,O=c1oc2ccc(Br)cc2c(=O)n1-c1ccc(F)cc1F,17.5%
2,O=c1c2cc(F)cc(Cl)c2sc2c(Cl)nc3ccccc3c12,103%
3,O=C(CCN1C(=O)c2ccccc2C1=O)Nc1ccc(Cl)cc1,42%
4,O=c1oc2ccc(Cl)cc2c(=O)n1-c1ccc(Cl)cc1F,-25.1% (active)
5,O=C(Nc1ccc(F)cc1F)c1cc(Cl)ccc1O,8.79% (active)
6,O=c1oc2ccc(I)cc2c(=O)n1-c1ccc(Cl)cc1F,-11.1% (active)
7,CC1=C(C(=O)OCC2CCN(C(=O)OC(C)(C)C)CC2)[C@@H](c2cccc(C#N)c2)C2=C(CC(C)(C)CC2=O)N1,12.5%
8,COc1cccc(/C=C/C(=O)c2c(C)nc3ccccc3c2/C=C/c2ccccc2)c1OC,4.78% (active)
9,O=c1oc2ccc(F)cc2c(=O)n1-c1ccc(F)cc1F,22.3%
10,O=C1c2cc(I)ccc2Oc2cc([N+](=O)[O-])ccc2N1c1ccc(Cl)cc1F,56.6%
11,O=c1oc2ccc(-c3ccc(F)cc3F)cc2c(=O)n1-c1ccc(Cl)c(C(F)(F)F)c1,6.67% (active)
12,COc1ccc(/C=C/C(=O)c2c(C)nc3ccccc3c2/C=C/c2ccccc2)cc1O,29.9%
13,O=c1oc2ccc(-c3ccc(F)cc3F)cc2c(=O)n1-c1cccc(C(F)(F)F)c1,1.99% (active)
14,COc1ccc(OC)c(/C=C/C(=O)c2c(C)nc3ccccc3c2/C=C/c2ccccc2)c1,10.2%
15,O=C(CCc1nnc2sc(COc3ccccc3)nn12)c1nc2ncccc2[nH]1,113%
16,O=C(COc1cc(O)c2c(=O)cc(-c3ccccc3)oc2c1)Nc1ccccc1,91.1%
17,O=C(CCc1nnc2sc(-c3ccc(Cl)cc3Cl)nn12)c1nc2ncccc2[nH]1,5.44% (active)
18,O=C1c2cc(Cl)ccc2Oc2cc([N+](=O)[O-])ccc2N1c1ccc(F)cc1F,57.4%
19,O=C(CCc1nnc2sc(Cc3ccccc3Cl)nn12)c1nc2ncccc2[nH]1,86.2%

row,Compound,growth
1,Nc1ccc(-c2nn3c(CCC(=O)c4nc5ncccc5[nH]4)nnc3s2)c(O)c1,82.8%
2,O=C(c1ccccc1)N(CCc1ccc(Cl)cc1)C(=S)N(C(=O)c1ccccc1)c1ccccc1,28.7%
3,C#CCn1cc(C=C2C(=O)N(C)C(=O)N(C)C2=O)c2cc(Cl)ccc21,105%
4,O=C(Nc1ccc(I)cc1F)c1cc(Br)ccc1O,-12.2% (active)
5,Cc1nc2ccccc2c(/C=C/c2ccccc2)c1C(=O)/C=C/c1ccc(Cl)cc1,5.62% (active)
6,O=C(Nc1ccc(F)cc1F)c1cc(Br)ccc1O,0.366% (active)
7,O=C1NC(=S)NC(=O)C1=Cc1cn(Cc2cn(Cc3cccc4ccccc34)nn2)c2ccccc12,96.2%
8,COc1c(B(O)O)cccc1-c1nc2ccc3n[nH]c(F)c3c2c2c1CCCC2,37.8%
9,COc1c(B(O)O)cccc1-c1nc2ccc3[nH]ncc3c2c2c1C1CCC2C1 (stereo unspecified),52.8%
10,O=C(c1ccccc1)N(C(=S)NCCc1ccc(Cl)cc1)c1ccc(Cl)cc1,-10.7% (active)
11,O=C(Nc1ccc(I)cc1F)c1cc(F)ccc1O,-16.4% (active)
12,CC1=C(C(=O)OCC2CCN(C(=O)OC(C)(C)C)CC2)[C@H](c2cccc(Br)c2)C2=C(CC(C)(C)CC2=O)N1,4.54% (active)
13,O=c1oc2ccc(F)cc2c(=O)n1-c1ccc(Br)cc1F,-7.7% (active)
14,O=c1oc2ccc(I)cc2c(=O)n1-c1ccc(I)cc1F,-35.6% (active)
15,O=c1oc2ccc(I)cc2c(=O)n1-c1ccc(F)cc1F,13.8%
16,Cn1cc([C@@H]2Nc3ccc4[nH]ncc4c3[C@H]3[C@H]4CCC(C4)[C@H]32)c(C(F)(F)F)n1,29.4%
17,O=C(Nc1ccc(Cl)cc1F)c1cc(Br)ccc1O,0.561% (active)
18,O=c1oc2ccc(Cl)cc2c(=O)n1-c1ccc(I)cc1F,-28.6% (active)
19,O=C(Nc1ccc(I)cc1F)c1cc(Cl)ccc1O,-30.5% (active)
